# Reference: publication PMC11006913
# Changes are numbered by the printed parent chain.
# What was measured:
# Experiment in all cases: PBM; 200 nM protein, PBS
# Conditions in all cases: dsDNA, one strand shown
# HOXB9 [1] = molecular target: HOXB9 (Homo sapiens, UniProt P17482 171-250, T197M)
# HOXC9 [2] = molecular target: HOXC9 (Homo sapiens, UniProt P31274 178-260, K195R)
# VENTX = molecular target: T1, VENTX (Homo sapiens, UniProt O95231 78-163)
# T1 sequence: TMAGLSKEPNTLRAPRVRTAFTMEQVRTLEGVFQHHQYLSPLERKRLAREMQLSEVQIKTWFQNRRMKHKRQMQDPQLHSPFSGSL
# HOXA7 [3] = molecular target: HOXA7 (Homo sapiens, UniProt P31268 116-202)
# Sequence of HOXA7 (Homo sapiens, UniProt P31268 116-202) (P31268 116-202): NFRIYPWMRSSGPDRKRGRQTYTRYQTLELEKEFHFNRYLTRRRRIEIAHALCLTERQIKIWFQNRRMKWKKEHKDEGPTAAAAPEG
# HOXC10 [4] = molecular target: HOXC10 (Homo sapiens, UniProt Q9NYD6 254-340)
# Sequence of HOXC10 (Homo sapiens, UniProt Q9NYD6 254-340) (Q9NYD6 254-340): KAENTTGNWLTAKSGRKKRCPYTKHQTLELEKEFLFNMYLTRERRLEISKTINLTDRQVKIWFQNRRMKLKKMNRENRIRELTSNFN
# PAX4 [5] = molecular target: T2, PAX4 (Homo sapiens, UniProt O43316 9-242, R200K)
# T2 sequence: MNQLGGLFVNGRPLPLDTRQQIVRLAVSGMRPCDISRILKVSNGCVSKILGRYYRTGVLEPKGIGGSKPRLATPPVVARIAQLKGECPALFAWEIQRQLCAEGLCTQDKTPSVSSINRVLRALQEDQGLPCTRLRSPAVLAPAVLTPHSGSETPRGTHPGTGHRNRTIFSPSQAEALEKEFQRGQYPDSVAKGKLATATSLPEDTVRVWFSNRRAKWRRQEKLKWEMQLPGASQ
# PAX4 [6] = molecular target: T3, PAX4 (Homo sapiens, UniProt O43316 9-242)
# T3 sequence: T2 sequence with K192R
# HOXB9 [7] = molecular target: HOXB9 (Homo sapiens, UniProt P17482 171-250)
# Sequence of HOXB9 (Homo sapiens, UniProt P17482 171-250) (P17482 171-250): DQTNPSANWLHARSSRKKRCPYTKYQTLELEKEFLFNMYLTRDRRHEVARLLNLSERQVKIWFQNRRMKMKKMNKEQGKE
# HOXC9 [8] = molecular target: HOXC9 (Homo sapiens, UniProt P31274 178-260)
# Sequence of HOXC9 (Homo sapiens, UniProt P31274 178-260) (P31274 178-260): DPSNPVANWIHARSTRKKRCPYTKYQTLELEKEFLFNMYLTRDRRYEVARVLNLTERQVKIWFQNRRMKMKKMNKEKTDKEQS
# HOXC9 [9] = molecular target: HOXC9 (Homo sapiens, UniProt P31274 178-260, R193K)
# Sequence of HOXC9 (Homo sapiens, UniProt P31274 178-260, R193K) (P31274 178-260 R193K): as the sequence (P31274 178-260) above, with R16K counted along it
# HOXA2 [10] = molecular target: HOXA2 (Homo sapiens, UniProt O43364 129-215, R185K)
# Sequence of HOXA2 (Homo sapiens, UniProt O43364 129-215, R185K) (O43364 129-215 R185K): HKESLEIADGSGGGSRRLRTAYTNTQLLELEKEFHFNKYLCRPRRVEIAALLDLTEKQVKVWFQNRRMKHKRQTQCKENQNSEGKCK
# HOXC10 [11] = molecular target: HOXC10 (Homo sapiens, UniProt Q9NYD6 254-340, K271E)
# Sequence of HOXC10 (Homo sapiens, UniProt Q9NYD6 254-340, K271E) (Q9NYD6 254-340 K271E): as the sequence (Q9NYD6 254-340) above, with K18E counted along it
# VAX1 = VAX1 (Homo sapiens, UniProt Q5SQQ9 86-172)
# Sequence of VAX1 (Q5SQQ9 86-172): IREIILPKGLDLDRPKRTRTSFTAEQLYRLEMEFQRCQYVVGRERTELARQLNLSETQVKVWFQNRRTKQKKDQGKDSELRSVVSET
# HOXB9 [12] = molecular target: HOXB9 (Homo sapiens, UniProt P17482 171-250, R186Q)
# Sequence of HOXB9 (Homo sapiens, UniProt P17482 171-250, R186Q) (P17482 171-250 R186Q): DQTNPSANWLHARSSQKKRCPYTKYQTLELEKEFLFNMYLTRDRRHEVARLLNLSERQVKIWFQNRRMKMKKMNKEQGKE
# HOXC9 [13] = molecular target: HOXC9 (Homo sapiens, UniProt P31274 178-260, R222W)
# Sequence of HOXC9 (Homo sapiens, UniProt P31274 178-260, R222W) (P31274 178-260 R222W): as the sequence (P31274 178-260) above, with R45W counted along it
# PAX4 [14] = molecular target: T4, PAX4 (Homo sapiens, UniProt O43316 9-242, R227W)
# T4 sequence: T2 sequence with K192R, R219W
# HOXA2 [15] = molecular target: HOXA2 (Homo sapiens, UniProt O43364 129-215, Y150S)
# Sequence of HOXA2 (Homo sapiens, UniProt O43364 129-215, Y150S) (O43364 129-215 Y150S): as the sequence (O43364 129-215 R185K) above, with Y22S, K57R counted along it
# HOXA7 [16] = molecular target: HOXA7 (Homo sapiens, UniProt P31268 116-202, W177C)
# Sequence of HOXA7 (Homo sapiens, UniProt P31268 116-202, W177C) (P31268 116-202 W177C): as the sequence (P31268 116-202) above, with W62C counted along it
# HOXA2 [17] = molecular target: HOXA2 (Homo sapiens, UniProt O43364 129-215)
# Sequence of HOXA2 (Homo sapiens, UniProt O43364 129-215) (O43364 129-215): as the sequence (O43364 129-215 R185K) above, with K57R counted along it
# HOXB6 = HOXB6 (Homo sapiens, UniProt P17509 132-218)
# Sequence of HOXB6 (P17509 132-218): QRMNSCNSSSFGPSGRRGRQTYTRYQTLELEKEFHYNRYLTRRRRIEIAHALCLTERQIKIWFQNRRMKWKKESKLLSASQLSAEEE
# Sequence of HOXC9 (Homo sapiens, UniProt P31274 178-260, K195R) (P31274 178-260 K195R): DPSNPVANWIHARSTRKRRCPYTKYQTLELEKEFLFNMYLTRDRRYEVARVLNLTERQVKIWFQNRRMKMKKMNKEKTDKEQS
# Sequence of HOXB9 (Homo sapiens, UniProt P17482 171-250, T197M) (P17482 171-250 T197M): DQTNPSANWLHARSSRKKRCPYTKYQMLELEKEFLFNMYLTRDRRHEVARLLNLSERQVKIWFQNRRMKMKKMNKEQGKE
Sequence,binding signal (HOXB9 [1]),binding signal (HOXC9 [2]),binding signal (VENTX),binding signal (HOXA7 [3]),binding signal (HOXC10 [4]),binding signal (PAX4 [5]),binding signal (PAX4 [6]),binding signal (HOXB9 [7]),binding signal (HOXC9 [8]),binding signal (HOXC9 [9]),binding signal (HOXA2 [10]),binding signal (HOXC10 [11]),binding signal (VAX1),binding signal (HOXB9 [12]),binding signal (HOXC9 [13]),binding signal (PAX4 [14]),binding signal (HOXA2 [15]),binding signal (HOXA7 [16]),binding signal (HOXA2 [17]),binding signal (HOXB6)
GTTAATTA,"10.3 upbm affinity estimate (log intensity, higher = more binding, comparable within an allelic series)","12.9 upbm affinity estimate (log intensity, higher = more binding, comparable within an allelic series)","13 upbm affinity estimate (log intensity, higher = more binding, comparable within an allelic series)","12.2 upbm affinity estimate (log intensity, higher = more binding, comparable within an allelic series)","12.3 upbm affinity estimate (log intensity, higher = more binding, comparable within an allelic series)","12.1 upbm affinity estimate (log intensity, higher = more binding, comparable within an allelic series)","12.7 upbm affinity estimate (log intensity, higher = more binding, comparable within an allelic series)","12 upbm affinity estimate (log intensity, higher = more binding, comparable within an allelic series)","12.8 upbm affinity estimate (log intensity, higher = more binding, comparable within an allelic series)","12.8 upbm affinity estimate (log intensity, higher = more binding, comparable within an allelic series)","13.8 upbm affinity estimate (log intensity, higher = more binding, comparable within an allelic series)","12.3 upbm affinity estimate (log intensity, higher = more binding, comparable within an allelic series)","13.8 upbm affinity estimate (log intensity, higher = more binding, comparable within an allelic series)","11.8 upbm affinity estimate (log intensity, higher = more binding, comparable within an allelic series)","11.1 upbm affinity estimate (log intensity, higher = more binding, comparable within an allelic series)","11.3 upbm affinity estimate (log intensity, higher = more binding, comparable within an allelic series)","10.9 upbm affinity estimate (log intensity, higher = more binding, comparable within an allelic series)","8.93 upbm affinity estimate (log intensity, higher = more binding, comparable within an allelic series)","13.2 upbm affinity estimate (log intensity, higher = more binding, comparable within an allelic series)","12.5 upbm affinity estimate (log intensity, higher = more binding, comparable within an allelic series)"
ATTAATTA,"10.6 upbm affinity estimate (log intensity, higher = more binding, comparable within an allelic series)","13.3 upbm affinity estimate (log intensity, higher = more binding, comparable within an allelic series)","13.2 upbm affinity estimate (log intensity, higher = more binding, comparable within an allelic series)","12.6 upbm affinity estimate (log intensity, higher = more binding, comparable within an allelic series)","12.6 upbm affinity estimate (log intensity, higher = more binding, comparable within an allelic series)","12.2 upbm affinity estimate (log intensity, higher = more binding, comparable within an allelic series)","12.8 upbm affinity estimate (log intensity, higher = more binding, comparable within an allelic series)","12.6 upbm affinity estimate (log intensity, higher = more binding, comparable within an allelic series)","13.2 upbm affinity estimate (log intensity, higher = more binding, comparable within an allelic series)","13.2 upbm affinity estimate (log intensity, higher = more binding, comparable within an allelic series)","14 upbm affinity estimate (log intensity, higher = more binding, comparable within an allelic series)","12.7 upbm affinity estimate (log intensity, higher = more binding, comparable within an allelic series)","13.8 upbm affinity estimate (log intensity, higher = more binding, comparable within an allelic series)","12.3 upbm affinity estimate (log intensity, higher = more binding, comparable within an allelic series)","11.5 upbm affinity estimate (log intensity, higher = more binding, comparable within an allelic series)","11.4 upbm affinity estimate (log intensity, higher = more binding, comparable within an allelic series)","11.1 upbm affinity estimate (log intensity, higher = more binding, comparable within an allelic series)","9.01 upbm affinity estimate (log intensity, higher = more binding, comparable within an allelic series)","13.3 upbm affinity estimate (log intensity, higher = more binding, comparable within an allelic series)","12.8 upbm affinity estimate (log intensity, higher = more binding, comparable within an allelic series)"
ATTAATGA,"10.4 upbm affinity estimate (log intensity, higher = more binding, comparable within an allelic series)","13 upbm affinity estimate (log intensity, higher = more binding, comparable within an allelic series)","12.8 upbm affinity estimate (log intensity, higher = more binding, comparable within an allelic series)","12 upbm affinity estimate (log intensity, higher = more binding, comparable within an allelic series)","12.5 upbm affinity estimate (log intensity, higher = more binding, comparable within an allelic series)","11.8 upbm affinity estimate (log intensity, higher = more binding, comparable within an allelic series)","12.3 upbm affinity estimate (log intensity, higher = more binding, comparable within an allelic series)","12.2 upbm affinity estimate (log intensity, higher = more binding, comparable within an allelic series)","13 upbm affinity estimate (log intensity, higher = more binding, comparable within an allelic series)","12.9 upbm affinity estimate (log intensity, higher = more binding, comparable within an allelic series)","13.7 upbm affinity estimate (log intensity, higher = more binding, comparable within an allelic series)","12.3 upbm affinity estimate (log intensity, higher = more binding, comparable within an allelic series)","13.4 upbm affinity estimate (log intensity, higher = more binding, comparable within an allelic series)","11.9 upbm affinity estimate (log intensity, higher = more binding, comparable within an allelic series)","11.2 upbm affinity estimate (log intensity, higher = more binding, comparable within an allelic series)","11 upbm affinity estimate (log intensity, higher = more binding, comparable within an allelic series)","11 upbm affinity estimate (log intensity, higher = more binding, comparable within an allelic series)","8.94 upbm affinity estimate (log intensity, higher = more binding, comparable within an allelic series)","12.9 upbm affinity estimate (log intensity, higher = more binding, comparable within an allelic series)","12.3 upbm affinity estimate (log intensity, higher = more binding, comparable within an allelic series)"
ATAATTAT,"10.4 upbm affinity estimate (log intensity, higher = more binding, comparable within an allelic series)","12.9 upbm affinity estimate (log intensity, higher = more binding, comparable within an allelic series)","12.3 upbm affinity estimate (log intensity, higher = more binding, comparable within an allelic series)","12 upbm affinity estimate (log intensity, higher = more binding, comparable within an allelic series)","12.3 upbm affinity estimate (log intensity, higher = more binding, comparable within an allelic series)","11.9 upbm affinity estimate (log intensity, higher = more binding, comparable within an allelic series)","12.4 upbm affinity estimate (log intensity, higher = more binding, comparable within an allelic series)","12 upbm affinity estimate (log intensity, higher = more binding, comparable within an allelic series)","12.9 upbm affinity estimate (log intensity, higher = more binding, comparable within an allelic series)","12.8 upbm affinity estimate (log intensity, higher = more binding, comparable within an allelic series)","13.8 upbm affinity estimate (log intensity, higher = more binding, comparable within an allelic series)","12.1 upbm affinity estimate (log intensity, higher = more binding, comparable within an allelic series)","13.2 upbm affinity estimate (log intensity, higher = more binding, comparable within an allelic series)","11.7 upbm affinity estimate (log intensity, higher = more binding, comparable within an allelic series)","11.2 upbm affinity estimate (log intensity, higher = more binding, comparable within an allelic series)","11.3 upbm affinity estimate (log intensity, higher = more binding, comparable within an allelic series)","10.9 upbm affinity estimate (log intensity, higher = more binding, comparable within an allelic series)","9.06 upbm affinity estimate (log intensity, higher = more binding, comparable within an allelic series)","13.1 upbm affinity estimate (log intensity, higher = more binding, comparable within an allelic series)","12.4 upbm affinity estimate (log intensity, higher = more binding, comparable within an allelic series)"
TAATTACA,"10.3 upbm affinity estimate (log intensity, higher = more binding, comparable within an allelic series)","12.9 upbm affinity estimate (log intensity, higher = more binding, comparable within an allelic series)","12.7 upbm affinity estimate (log intensity, higher = more binding, comparable within an allelic series)","12.1 upbm affinity estimate (log intensity, higher = more binding, comparable within an allelic series)","12.3 upbm affinity estimate (log intensity, higher = more binding, comparable within an allelic series)","11.9 upbm affinity estimate (log intensity, higher = more binding, comparable within an allelic series)","12.4 upbm affinity estimate (log intensity, higher = more binding, comparable within an allelic series)","12.1 upbm affinity estimate (log intensity, higher = more binding, comparable within an allelic series)","12.8 upbm affinity estimate (log intensity, higher = more binding, comparable within an allelic series)","12.9 upbm affinity estimate (log intensity, higher = more binding, comparable within an allelic series)","14 upbm affinity estimate (log intensity, higher = more binding, comparable within an allelic series)","12.3 upbm affinity estimate (log intensity, higher = more binding, comparable within an allelic series)","13.6 upbm affinity estimate (log intensity, higher = more binding, comparable within an allelic series)","11.8 upbm affinity estimate (log intensity, higher = more binding, comparable within an allelic series)","11 upbm affinity estimate (log intensity, higher = more binding, comparable within an allelic series)","11.2 upbm affinity estimate (log intensity, higher = more binding, comparable within an allelic series)","11 upbm affinity estimate (log intensity, higher = more binding, comparable within an allelic series)","8.98 upbm affinity estimate (log intensity, higher = more binding, comparable within an allelic series)","13.3 upbm affinity estimate (log intensity, higher = more binding, comparable within an allelic series)","12.5 upbm affinity estimate (log intensity, higher = more binding, comparable within an allelic series)"
AATTAATA,"10.3 upbm affinity estimate (log intensity, higher = more binding, comparable within an allelic series)","12.8 upbm affinity estimate (log intensity, higher = more binding, comparable within an allelic series)","12.3 upbm affinity estimate (log intensity, higher = more binding, comparable within an allelic series)","11.7 upbm affinity estimate (log intensity, higher = more binding, comparable within an allelic series)","12.2 upbm affinity estimate (log intensity, higher = more binding, comparable within an allelic series)","12 upbm affinity estimate (log intensity, higher = more binding, comparable within an allelic series)","12.5 upbm affinity estimate (log intensity, higher = more binding, comparable within an allelic series)","12 upbm affinity estimate (log intensity, higher = more binding, comparable within an allelic series)","12.7 upbm affinity estimate (log intensity, higher = more binding, comparable within an allelic series)","12.7 upbm affinity estimate (log intensity, higher = more binding, comparable within an allelic series)","13.1 upbm affinity estimate (log intensity, higher = more binding, comparable within an allelic series)","12 upbm affinity estimate (log intensity, higher = more binding, comparable within an allelic series)","12.9 upbm affinity estimate (log intensity, higher = more binding, comparable within an allelic series)","11.8 upbm affinity estimate (log intensity, higher = more binding, comparable within an allelic series)","11.3 upbm affinity estimate (log intensity, higher = more binding, comparable within an allelic series)","11.2 upbm affinity estimate (log intensity, higher = more binding, comparable within an allelic series)","11.1 upbm affinity estimate (log intensity, higher = more binding, comparable within an allelic series)","8.99 upbm affinity estimate (log intensity, higher = more binding, comparable within an allelic series)","12.1 upbm affinity estimate (log intensity, higher = more binding, comparable within an allelic series)","12.1 upbm affinity estimate (log intensity, higher = more binding, comparable within an allelic series)"
